Only some compounds are listed: those with a hit (about 1.1% of all), similar ones and a draw of the others.
cytoskel mod = alters cytoskeleton assembly in HUVEC cells; HUVEC TNFa F-actin phalloidin imaging, high content; inhibition, % at 2 µM; 91,000 compounds, 0.18% hits; AID 836;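 active = inhibition above the batch mean plus 3 SD and confirmed as a hit by visual image inspection, cut at about 30% in these data, passing the limit was not always enough; inconclusive = above the inhibition threshold but rejected on visual inspection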
HUVEC tox TNFa = HUVEC cytotoxicity counter-screen, TNF alpha stimulated; 93,000 compounds, 0.17% hits; AID 848; cell count reduction, % at 2 µM; HUVEC TNFalpha-stimulated, Hoechst cell count, imaging;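 active = cell count reduction exceeding the screen mean by over 5 SD, scaled to untreated wells per plate, cut at about 78% in these data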;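 note: cells counted after 24 h of TNF alpha exposure following the 1 h pretreatment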
VCAM1 TNFa inh = reduces TNF alpha induced VCAM1 expression in HUVEC. inhibition, % at 2 µM. AID 802. 95,000 compounds, 0.48% hits. HUVEC TNFa-induced VCAM-1 immunofluorescence, high-content imaging;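 active = inhibition above the batch mean plus 3 SD, with images confirmed as a hit by eye, cut at about 37% in these data; inconclusive = inhibition above that limit but hit not confirmed in images; inactive = inhibition not above that limit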;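 note: 0% = TNF-stimulated DMSO wells and 100% = unstimulated control wells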
E-sel TNF inh = TNF alpha driven E-selectin expression inhibition; HUVEC TNFa-induced E-selectin immunofluorescence, high content; inhibition, % at 2 µM; 120,000 compounds, 0.71% hits; AID 1246;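 active = inhibition above the batch mean plus 3 SD, and confirmed as a hit on visual image review, cut at about 43% in these data; inconclusive = passes the inhibition cutoff but fails visual image review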;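 note: 0% = TNF-stimulated DMSO wells and 100% = unstimulated control wells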
Numbers without * were called inactive; ? = inconclusive; / = no result shown.

SMILES	cytoskel mod	HUVEC tox TNFa	VCAM1 TNFa inh	E-sel TNF inh
O=C(c1ccccc1C(=O)N1CCN(c2ccccc2F)CC1)N1CCN(c2ccccc2F)CC1	/	/	/	-9
O=C1c2cccc3c([N+](=O)[O-])ccc(c23)C(=O)N1c1nccs1	-17	29	76*	44
CC(C)CCN1CC(C(=O)NCCC2=CCCCC2)CC1=O (centres undefined)	68*	-18	-5	-10
CC(C)(C)C(=O)/C(=C\c1ccc([N+](=O)[O-])cc1)n1cncn1	5	-14	13	66*
CCNc1ccc(Br)cc(C(=O)/C=C/c2ccc(Cl)cc2Cl)c1=O	11	-18	3	-11
O=C(NC(=O)c1cccc(OC(F)(F)C(F)F)c1)OC1CCS(=O)(=O)C1 (centres undefined)	/	/	/	54*
CCOc1ccc(N(C)S(=O)(=O)c2ccc(C)c(C(=O)OCC(=O)c3c[nH]c4ccccc34)c2)cc1	/	/	/	-1
Cc1nc(SCc2ccc(Br)cc2)[nH]c(=O)c1C	-24	33	67*	15
CCOc1cccc(C(=O)Nc2ccc(N3CCN(S(C)(=O)=O)CC3)cc2)c1	-8	-30	8	/
COc1ccc(-n2c(=S)[nH]c3cc(C(=O)NCc4ccco4)ccc3c2=O)cc1OC	36	3	3	67*
Oc1ccc(-c2csc(-c3ccccc3)n2)cc1O	-28	-3	1	51*
CN=C(NC1CCCCC1)c1ccc(Cl)cc1	/	/	/	23
CN1C(=O)CSC1=NC12CC3CC(CC(C3)C1)C2	12	-12	26	-14
CCCOc1ccc2ccccc2c1/C=N/n1cnnc1	-4	-16	8	-10
OCCNCC(O)Cn1ccc2ccccc21 (centres undefined)	/	/	100*	-20
C/C(=N\NC(=O)CC1N=C(Cc2ccccc2)NNC1=O)c1ccc(C)cc1 (centres undefined)	-17	52	15	100*
CCc1ccc(C(=O)Cn2ncc(Cl)c(Cl)c2=O)cc1	-8	-13	16	0
Cc1cccc2cc(C#N)c(SCC(=O)N3CC(=O)Nc4ccccc43)nc12	-19	60	94*	33
COC(=O)C1=NN(c2cccc(C)c2)C2C(=O)N(c3ccccc3OC)C(=O)C12 (centres undefined)	/	/	/	73*
Cc1cc([N+](=O)[O-])nn1CCCC(=O)Nc1sc2c(c1C(N)=O)CCCC2	/	/	/	-5
Clc1ccc(CSc2ncccn2)cc1	-3	-4	4	-6
Cc1cc(C)c(C#N)c(=N)o1	19	10	-3	62*
Cc1ccc(-n2c([O-])nc(-[n+]3ccccc3)c2C=O)cc1	37*	29	10	/
CCC(=O)Nc1ccc(C(=O)NCCCn2ccnc2)cc1	/	/	/	22
CCOC(=O)C1=C(O)/C(=C/c2cn(CC(=O)NCC3CCCO3)c3ccccc23)SC1=Nc1ccc(C)cc1 (centres undefined)	20	24	89*	-15
SMILES	cytoskel mod	HUVEC tox TNFa	VCAM1 TNFa inh	E-sel TNF inh
CC(=O)Nc1nc(-c2ccc3c(c2)CCN3S(C)(=O)=O)cs1	/	/	/	11
Cn1c(SCC(=O)N2CCOCC2)nnc1-c1cccc(NC(=O)c2ccccc2)c1	18	-2	-1	64*
CCOc1ccccc1C(=O)NCCC(=O)O	100*	/	/	-19
COc1cccc(N2CCN(C(=O)CCNS(=O)(=O)c3ccc4c(c3)c(=O)n(C)c(=O)n4C)CC2)c1	/	/	/	-8
COc1ccc2[nH]c(C)c(CCN3C(=O)C4C5C=CC(C5)C4C3=O)c2c1 (centres undefined)	-3	-30	16	70*
CCOC(=O)c1c(NC(=O)CN2CCOCC2)sc(C(=O)NC)c1C	-8	0	3	-3
COC(=O)c1cc2ccsc2n1Cc1nc(-c2cccc(Cl)c2)oc1C	4	-17	-3	82*
COC(=O)c1ccccc1NC(=O)c1ccc(-c2cccc(Cl)c2)o1	?	/	/	44*
CN(C)S(=O)(=O)c1cccc(C(=O)N2CCN(Cc3ccccc3)CC2)c1	-11	-5	5	2
COC(=O)CN1C(=S)N(c2ccc(Cl)cc2)C(=O)C1CC(=O)Nc1ccc(Cl)cc1 (centres undefined)	/	/	/	57*
CC(C)(C)NC(=S)NC(=O)C12CC3CCC(CC(C3)C1)C2	/	/	/	4
CC1(CC(=O)O)SC(=O)NC1=O (centres undefined)	-12	-24	7	7
O=C(CCC(=O)OCC(F)(F)C(F)F)Nc1ccccc1F	/	/	/	-3
O=C(O)CSCCOc1ccc(OCCSCC(=O)O)cc1	/	/	/	7
COc1ccc(C2(CNC(=O)c3cc([N+](=O)[O-])cc([N+](=O)[O-])c3)CCCC2)cc1OC	/	/	/	63*
COc1ccc(C(C)(C)C)cc1NC(=O)COC(=O)c1ccc([N+](=O)[O-])o1	/	/	/	-3
Cc1ccc(N2C(=O)c3ccc(C(=O)N4CCN(c5ccccc5F)CC4)cc3C2=O)cc1	/	/	/	-14
N/N=C(\c1ccccc1)C12CN3CN(CN(C3)C1)C2	/	/	/	28
COC(=O)COc1ccc(=O)n(-c2ccccc2)n1	?	99*	/	-4
Cc1cccc2cc(CN(CC3CCCO3)C(c3nnnn3Cc3ccco3)C(C)C)c(=O)[nH]c12 (centres undefined)	-10	-46	-4	22
CCOC(=O)C(C)(C)N(Cc1ccc(Cl)cc1)S(=O)(=O)c1ccc(Cl)c([N+](=O)[O-])c1	/	/	/	0
Cn1cccc1C(=O)OCC(=O)Nc1cc(C(C)(C)C)nn1-c1ccccc1	72*	-6	-7	12
COc1ccc(C(=O)OCCNC(=O)c2c(Cl)nc3ccccn23)cc1	-14	9	-25	60*
CCc1nnc(NC(=O)C(=O)NCCOC(=O)c2ccccc2)s1	1	-20	-10	20
CC1(C)NC(=O)N(CCCCOc2cccc(C(F)(F)F)c2)C1=O	/	/	/	-21
SMILES	cytoskel mod	HUVEC tox TNFa	VCAM1 TNFa inh	E-sel TNF inh
CCOC(=O)c1ccc(NC(=O)Cn2nnc(-c3ccccc3)n2)cc1	23	98*	88*	/
Cc1ccc(NC(=O)N2CCC(C(=O)NCCC3=CCCCC3)CC2)cc1	-4	14	4	40*
S=c1[nH]nc(COc2ccc3c(c2)OCO3)n1-c1ccccc1	4	-8	97*	-35
Cn1nc(C(=O)NCC2CCCO2)c2ccccc2c1=O (centres undefined)	9	84*	95*	6
CCCS(=O)(=O)c1nnnn1-c1cccc(OC)c1	/	/	/	98*
C/C(=N\NC(=O)CCc1ccc(S(=O)(=O)N2CCOCC2)cc1)c1ccccc1Cl	/	/	/	-9
COc1ccc(-n2c(-c3ccc(F)cc3)cnc2SCC(=O)NCc2ccco2)cc1	4	-9	13	1
Fc1ccc(N2Cc3ccsc3C=N2)cc1	/	/	/	-24
COC(=O)N/N=C\c1ccc(-c2cc(Cl)c(Cl)cc2Cl)o1	/	/	/	7
